For two compounds, AC50 and outcome results are on record in PubChem BioAssay (EPA / NIEHS).

In general, AC50 refers to the midpoint of the concentration-response curve, whichever way the signal moves.

For this assay, the target named is human Acid Phosphatase 1 (ACP1), ACP1 (gene 52) (UniProt P24666). As to the kind of experiment: NVS_ENZ_hACP1: NovaScreen (NVS) Enzymatic Assay for human Acid Phosphatase 1 (ACP1) (AID 2283136). The essentials: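 Recombinant enzyme expressed in Sf9 cells, tested cell-free; activity read by fluorescence with electrophoretic mobility shift separation of substrate and product, 1.5 h after dosing. Primary screen in duplicate at 25 uM, actives then run in concentration series; loss of signal versus DMSO.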

Molecules are shown by their SMILES. Results filed as inconclusive are left out. Calls of active or inactive are those of the source. The calls were made as follows: active = hit-call score of the fitted dose curve at least 0.9, where 1 is the maximum; inconclusive = response in the unintended direction; inactive = score below 0.9.

Sequence of human Acid Phosphatase 1 (ACP1), ACP1 (gene 52) (P24666 whole entry, looked up): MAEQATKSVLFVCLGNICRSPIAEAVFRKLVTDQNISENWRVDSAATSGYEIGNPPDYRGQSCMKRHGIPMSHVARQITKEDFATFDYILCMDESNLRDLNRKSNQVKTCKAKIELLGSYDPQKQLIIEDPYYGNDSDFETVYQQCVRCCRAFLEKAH

Consider `CN(C)[C@@H]1C(=O)C(C(N)=O)=C(O)[C@@]2(O)C(=O)C3=C(O)c4c(O)cccc4[C@@](C)(O)[C@H]3[C@H](O)[C@@H]12`, for which the AC50 was 23.1 µM (active).
Regarding `S=C1NCCN1`, the call was inactive.
